Here are results for five molecules from PubChem BioAssay.

Activity calls are given as the source filed them.

Assay [1] in a line: binders of probe aFSTL3 on microarray, primary screen, stem cell growth factor project, biochemical, small-molecule microarray, fluorescence 635/667 (AID 1064).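 Note: measures binding of the biotinylated anti-FSTL3 antibody to printed compounds.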 As to conditions: higher = more signal.
Assay [2] is described as follows: binders from COS7 lysate, DM2A8 probe, primary screen, torsin A project, cell lysate, small-molecule microarray, fluorescence 635/667 (AID 1065). As to conditions: higher = more signal, COS7 lysate expressing mutant human TOR1A.
Assay [3] in a line: binders of probe aFGF2 on microarray, primary screen, stem cell growth factor project, biochemical, small-molecule microarray, fluorescence 635/667 (AID 1067).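 Note: measures binding of biotinylated aFGF2 protein to printed compounds on slides; z-score merges feature fluorescence and signal-to-noise across triplicate slides.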 As to conditions: higher = more signal.
A short description of assay [4]: binders of probe aFGF10 on microarray, primary screen, stem cell growth factor project, biochemical, small-molecule microarray, fluorescence 635/667 (AID 1071).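 Note: score merges 667 nm spot intensity and signal to noise from triplicate slides.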 As to conditions: higher = more signal.
For assay [5], the target named is Neurogenic locus notch homolog protein 2 (Homo sapiens) (UniProt Q04721). Briefly: Notch2 binders on small-molecule microarrays, primary screen, biochemical, small-molecule microarray, 635 nm fluorescence, stem cell growth factors (AID 1073). The following applies: Notch2 binding, higher = more signal.
Neurogenic locus notch homolog protein 2 (Homo sapiens), sequence (Q04721 whole entry, looked up, canonical isoform): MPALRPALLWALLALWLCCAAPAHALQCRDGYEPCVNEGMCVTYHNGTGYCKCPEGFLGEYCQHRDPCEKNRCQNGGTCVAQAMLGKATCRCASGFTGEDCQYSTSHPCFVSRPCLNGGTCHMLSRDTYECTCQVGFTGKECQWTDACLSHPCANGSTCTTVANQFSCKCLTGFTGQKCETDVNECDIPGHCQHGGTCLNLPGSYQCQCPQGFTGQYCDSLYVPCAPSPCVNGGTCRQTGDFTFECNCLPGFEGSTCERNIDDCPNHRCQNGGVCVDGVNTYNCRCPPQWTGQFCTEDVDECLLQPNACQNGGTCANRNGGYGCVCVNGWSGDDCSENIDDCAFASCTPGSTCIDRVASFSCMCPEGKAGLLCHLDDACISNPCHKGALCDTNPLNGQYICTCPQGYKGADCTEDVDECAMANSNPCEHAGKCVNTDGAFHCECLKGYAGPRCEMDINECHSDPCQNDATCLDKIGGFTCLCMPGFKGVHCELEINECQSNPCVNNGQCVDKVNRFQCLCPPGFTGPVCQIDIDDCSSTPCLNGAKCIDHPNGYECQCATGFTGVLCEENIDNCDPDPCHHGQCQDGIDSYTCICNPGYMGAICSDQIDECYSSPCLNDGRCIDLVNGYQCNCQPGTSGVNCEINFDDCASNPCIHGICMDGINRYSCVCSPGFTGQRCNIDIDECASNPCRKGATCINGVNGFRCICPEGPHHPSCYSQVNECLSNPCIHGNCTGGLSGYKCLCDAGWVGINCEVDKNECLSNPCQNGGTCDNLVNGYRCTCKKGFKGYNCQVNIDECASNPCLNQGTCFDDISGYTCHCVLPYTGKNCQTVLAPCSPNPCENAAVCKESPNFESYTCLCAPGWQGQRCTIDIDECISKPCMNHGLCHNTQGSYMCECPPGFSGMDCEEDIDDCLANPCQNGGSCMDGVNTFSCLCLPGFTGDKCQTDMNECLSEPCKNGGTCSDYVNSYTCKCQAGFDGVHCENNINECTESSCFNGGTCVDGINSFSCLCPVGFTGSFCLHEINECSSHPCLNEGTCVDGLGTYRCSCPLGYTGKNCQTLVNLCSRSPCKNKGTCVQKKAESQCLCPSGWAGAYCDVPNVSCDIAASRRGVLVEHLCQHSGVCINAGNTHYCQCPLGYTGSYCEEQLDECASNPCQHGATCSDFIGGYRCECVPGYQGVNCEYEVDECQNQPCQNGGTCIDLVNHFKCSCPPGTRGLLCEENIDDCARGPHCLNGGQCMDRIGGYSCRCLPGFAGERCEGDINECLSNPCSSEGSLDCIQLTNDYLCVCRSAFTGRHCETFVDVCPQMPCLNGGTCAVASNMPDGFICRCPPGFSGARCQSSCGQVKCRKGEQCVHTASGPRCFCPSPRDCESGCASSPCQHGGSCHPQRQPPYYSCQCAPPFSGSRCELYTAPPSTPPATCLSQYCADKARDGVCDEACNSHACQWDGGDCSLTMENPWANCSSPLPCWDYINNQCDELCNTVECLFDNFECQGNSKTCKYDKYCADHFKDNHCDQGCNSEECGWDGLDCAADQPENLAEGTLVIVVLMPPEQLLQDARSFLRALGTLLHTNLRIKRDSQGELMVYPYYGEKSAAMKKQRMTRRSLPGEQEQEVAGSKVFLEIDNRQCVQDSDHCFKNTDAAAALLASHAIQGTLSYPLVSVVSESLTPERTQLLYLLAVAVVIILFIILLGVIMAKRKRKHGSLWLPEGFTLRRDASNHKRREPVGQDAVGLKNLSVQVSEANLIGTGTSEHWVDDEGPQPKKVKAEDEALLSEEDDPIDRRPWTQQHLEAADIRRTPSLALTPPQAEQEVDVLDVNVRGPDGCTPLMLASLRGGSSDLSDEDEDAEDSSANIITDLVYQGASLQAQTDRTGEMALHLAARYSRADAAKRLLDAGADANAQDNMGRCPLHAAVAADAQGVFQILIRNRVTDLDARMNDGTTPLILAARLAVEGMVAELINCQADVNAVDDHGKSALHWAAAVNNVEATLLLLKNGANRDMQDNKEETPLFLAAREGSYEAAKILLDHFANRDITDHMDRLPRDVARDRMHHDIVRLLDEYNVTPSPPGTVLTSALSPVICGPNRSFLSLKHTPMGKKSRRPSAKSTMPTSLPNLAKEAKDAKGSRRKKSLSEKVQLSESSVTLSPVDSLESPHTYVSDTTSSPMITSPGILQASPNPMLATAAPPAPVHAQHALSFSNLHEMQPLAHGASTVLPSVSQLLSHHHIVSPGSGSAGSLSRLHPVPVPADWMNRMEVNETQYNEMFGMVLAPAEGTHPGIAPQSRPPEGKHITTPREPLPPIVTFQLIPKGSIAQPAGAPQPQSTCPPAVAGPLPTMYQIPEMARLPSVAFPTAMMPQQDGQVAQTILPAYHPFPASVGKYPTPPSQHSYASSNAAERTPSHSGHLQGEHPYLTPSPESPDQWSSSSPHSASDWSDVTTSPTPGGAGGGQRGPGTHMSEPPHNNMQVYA
Assay [6] deals with Pro-neuregulin-1, membrane-bound isoform (Homo sapiens) (UniProt Q02297). Briefly: NRG1 binders on small-molecule microarrays, primary screen, psychiatric disease protein project, biochemical, small-molecule microarray, fluorescence 635/667 (AID 1075).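 Note: score combines 667 nm spot fluorescence with signal to noise.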 The following applies: NRG1 binding, 635 nm fluorescence, higher = more signal.
Pro-neuregulin-1, membrane-bound isoform (Homo sapiens), sequence (Q02297 whole entry, looked up, the tested form may be a part, canonical isoform): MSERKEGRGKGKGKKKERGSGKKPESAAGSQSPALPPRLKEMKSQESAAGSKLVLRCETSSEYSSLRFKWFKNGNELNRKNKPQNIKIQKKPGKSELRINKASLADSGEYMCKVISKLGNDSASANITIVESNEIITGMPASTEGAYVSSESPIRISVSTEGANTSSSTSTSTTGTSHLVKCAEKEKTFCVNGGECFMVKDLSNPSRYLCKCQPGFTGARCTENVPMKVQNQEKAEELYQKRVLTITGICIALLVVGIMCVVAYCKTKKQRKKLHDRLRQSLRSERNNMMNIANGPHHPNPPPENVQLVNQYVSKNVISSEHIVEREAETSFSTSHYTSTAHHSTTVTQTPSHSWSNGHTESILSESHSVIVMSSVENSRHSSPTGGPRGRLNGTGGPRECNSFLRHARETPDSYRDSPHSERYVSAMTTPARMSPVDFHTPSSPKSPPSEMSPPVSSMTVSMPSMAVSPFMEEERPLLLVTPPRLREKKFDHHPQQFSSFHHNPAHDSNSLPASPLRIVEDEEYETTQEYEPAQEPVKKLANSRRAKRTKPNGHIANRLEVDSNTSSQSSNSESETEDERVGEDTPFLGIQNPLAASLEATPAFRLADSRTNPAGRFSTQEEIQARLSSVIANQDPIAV
Assay [7] relates to Neuregulin-1 EGF-like domain. The assay can be described thus: binders of neuregulin-1 EGF-like domain, primary screen, biochemical, small-molecule microarray, 635 nm fluorescence (AID 1081).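 Note: binding of the protein to compounds printed on small-molecule microarray slides.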 As to conditions: small-molecule microarray binding, higher = more signal.
The nature of assay [8]: FRG1 promoter luciferase signal modulators, primary screen, FRG1 inhibition for FSHD, cell-based, C2C12 myotubes, firefly/Renilla luciferase, luminescence (AID 1084). The following applies: higher = more signal, called active from +8 up or from −8 down.
Assay [9] in a line: binders of probe aFST on microarray, primary screen, stem cell growth factor project, biochemical, small-molecule microarray, fluorescence 635/667 (AID 1086).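 Note: score merges 667 nm fluorescence with signal-to-noise of each printed compound spot.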 As to conditions: higher = more signal.
A short description of assay [10]: binders of probe aHhip on microarray, primary screen, stem cell growth factor project, biochemical, small-molecule microarray, fluorescence 635/667 (AID 1087).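 Note: score merges spot fluorescence at 667nm with spot signal to noise ratio.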 As to conditions: higher = more signal.
Assay [11] deals with PRMT1 (protein arginine N-methyltransferase 1). The assay can be described thus: PRMT1 binders on small-molecule microarrays, primary screen, biochemical, small-molecule microarray, 635 nm fluorescence (AID 1088).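 Note: binding of Prmt1 protein to compounds spotted on small-molecule microarray slides.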 The following applies: small-molecule microarray binding, higher = more signal.
A short description of assay [12]: yeast growth modulation, basal conditions, primary screen, YJM789 clinical isolate, OD600, 24 h (AID 1089).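 Note: growth of clinical yeast isolate S. cerevisiae YJM 789 seeded 1000 cells per well; test concentration not given here.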 The following applies: S. cerevisiae YJM789 growth, higher = more signal, called active from +8 up or from −8 down.
Assay [13] in a line: fission yeast growth modulation, primary screen, strain 972, OD600, 24 h, no modulator (AID 1090).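 Note: basal condition with compound alone and no growth modifier present; test concentration not given here.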 As to conditions: S. pombe 972 growth, higher = more signal, called active from +8 up or from −8 down.
The nature of assay [14]: S. cerevisiae growth modulation with rapamycin, primary screen, strain BY4716, OD600, 96 h (AID 1091). Note: test concentration not given here. As to conditions: higher = more signal, called active from +8 up or from −8 down.
Assay [15] deals with Torsin-1A-interacting protein 2 (Homo sapiens) (UniProt Q8NFQ8). The assay can be described thus: LULL1 binders on small-molecule microarray, primary screen, cell lysate, human LULL1 lysate, 635/667 nm fluorescence (AID 1092).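 Note: score merges per-feature 667 nm fluorescence with signal-to-noise.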 As to conditions: hLULL1 lysate binding, 635 nm fluorescence, higher = more signal.
Torsin-1A-interacting protein 2 (Homo sapiens), sequence (Q8NFQ8 whole entry, looked up): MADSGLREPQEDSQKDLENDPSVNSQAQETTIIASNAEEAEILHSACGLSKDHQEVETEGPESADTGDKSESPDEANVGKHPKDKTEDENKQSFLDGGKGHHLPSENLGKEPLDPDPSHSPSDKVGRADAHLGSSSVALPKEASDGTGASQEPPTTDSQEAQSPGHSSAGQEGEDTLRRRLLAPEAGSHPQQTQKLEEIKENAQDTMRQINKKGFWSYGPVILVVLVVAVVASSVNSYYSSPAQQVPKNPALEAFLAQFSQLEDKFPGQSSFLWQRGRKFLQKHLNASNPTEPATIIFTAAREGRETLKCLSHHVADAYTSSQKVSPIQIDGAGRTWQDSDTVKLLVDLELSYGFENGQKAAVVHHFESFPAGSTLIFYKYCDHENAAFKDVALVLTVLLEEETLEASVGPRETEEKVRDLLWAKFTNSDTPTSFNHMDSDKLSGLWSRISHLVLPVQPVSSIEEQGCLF
Assay [16] in a line: E. coli growth modulation, two-sided OD650, primary screen, E. coli filamentation project, strain DRC41, 24 h (AID 1093).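 Note: MC1000 strain lacking acrAB efflux and sulA so SOS filamentation is blocked; test concentration not given here.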 As to conditions: OD650, 24 h, higher = more signal, called active from +8 up or from −8 down.
The nature of assay [17]: small-molecule microarray binders of probe aLefty2, primary screen, biochemical, biotinylated probe, 635/667 nm fluorescence (AID 1094).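 Note: score merges spot fluorescence near 667 nm with spot signal-to-noise ratio.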 As to conditions: higher = more signal.
Assay [18] concerns Noggin (protein binding on small-molecule microarray). Briefly: Noggin binders on small-molecule microarray, primary screen, biochemical, 635/667 nm fluorescence (AID 1095).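 Note: score merges 667 nm feature fluorescence with signal to noise over triplicate slides.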 As to conditions: 635 nm fluorescence, higher = more signal.
Assay [19] has as its target Neurogenic locus notch homolog protein 3 (Homo sapiens) (UniProt Q9UM47). The assay can be described thus: NOTCH3 binders on small-molecule microarray, primary screen, biochemical, 635/667 nm fluorescence (AID 1096). As to conditions: NOTCH3 binding, 635 nm fluorescence, higher = more signal.
Assay [20] is described as follows: small-molecule microarray binders of probe aEGFR, primary screen, biochemical, biotinylated probe, 635/667 nm fluorescence (AID 1097).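 Note: probe is a biotinylated anti-EGFR antibody binding compounds printed on slides; score combines fluorescence near 667 nm and signal to noise of each spot.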 The following applies: higher = more signal.

Regarding `[N-]=[N+]=Nc1ccccc1[C@H]1OC(c2ccc(OCCCO)cc2)=N[C@@]1(CCS(=O)(=O)c1ccccc1)C(=O)N1CCOCC1`, the composite z-score was determined as 1.84 in assay [1]; 0.962 in [2]; 0.45 in assay [3]; 1.13 in assay [4]; 1.7 in assay [5]; 1.66 in assay [6]. Besides, the composite z-score is 1.27 in assay [7]; 1.53 in assay [9]; -0.372 in [10]; 1.55 in [11]; 3.1 in [15]; 0.766 in [17]. The composite z-score in assay [18] amounted to 0.245; in [19] it was 1.09; in assay [20], 0.561. Also, the z-score in assay [8] was 5.15 (inactive); in [12] it was 1.17 (inactive); in assay [13], 0.403 (inactive); in assay [14], 4.39 (inactive); in [16] it was 1.1 (inactive).

For `COc1ccc(C#Cc2ccc3c(c2)[C@]2(C(=O)N3)[C@H](C(=O)N3CCc4cc(OC)c(OC)cc4C3)[C@H]3C(=O)O[C@H](c4ccccc4)[C@H](c4ccccc4)N3[C@@H]2c2ccc(OCCO)cc2)cc1`, the composite z-score in assay [1] is -0.304; in assay [2], 0.487; in [3] it was 0.0019; in assay [4], 0.817; in assay [5], 1.32; in [6] it was 0.213. The composite z-score in assay [7] is 1.2; in assay [9], 0.35; in [10] it was 0.314; in assay [11], 1.55; in [15] it was 2.51; in assay [17] it was -0.0728. In addition, the composite z-score in assay [18] amounted to 1.48; in assay [19] it was 1.17; in [20], 0.102. The z-score is 0.239 (inactive) in assay [8]; 3.09 (inactive) in assay [12]; 2.07 (inactive) in assay [13]; 6.17 (inactive) in assay [14]; 1.9 (inactive) in assay [16].

As for `COC(=O)[C@@]1(Cc2ccc(F)cc2)[C@H]2c3cc(C(=O)N4CCCC4)n(CCc4ccc(OC)c(Br)c4)c3C[C@H]2CN1C(=O)c1ccccc1`, the composite z-score is 0.502 in assay [1]; 1.27 in [2]; 0.266 in assay [3]; 0.832 in assay [4]; 1.83 in [5]; 1.55 in assay [6]. The composite z-score in assay [7] is 1.29; in assay [9] it was 1.94; in [10], 1.68; in assay [11], 1.4; in assay [15] it was 3.52; in assay [17], 0.436. The composite z-score in assay [18] was -0.0473; in assay [19], 1.03; in assay [20], 0.324. In addition, the z-score in assay [8] is -0.784 (inactive); in assay [12], 0.0318 (inactive); in assay [13], 1.53 (inactive); in assay [14], 2.31 (inactive); in assay [16], -0.224 (inactive).

In the case of `C=C(COC)/C(=C/C[C@H](OC(C)=O)c1ccccc1OCCO)c1cnc2ccccc2c1`, the composite z-score in assay [1] was -0.419; in assay [2], -0.288; in assay [3], -0.0366; in assay [4], 1.08; in assay [5] it was 1.33; in assay [6], 1.19. For the same molecule, the composite z-score in [7] is 1.13; in assay [9], 0.101; in assay [10] it was 0.142; in assay [11] it was 0.826; in assay [15] it was 1.76; in [17] it was -0.171. Further, the composite z-score amounted to 0.556 in assay [18], 0.76 in assay [19] and 0.436 in assay [20]. Moreover, the z-score is -0.267 (inactive) in [8]; -0.837 (inactive) in [12]; 0.14 (inactive) in assay [13]; 1.29 (inactive) in assay [14]; 0.223 (inactive) in assay [16].

Regarding `COCCn1c(C(=O)N2CCCC2)cc2c1C[C@H]1CN(C(=O)c3ccccc3)[C@@](Cc3ccc(OC)cc3)(C(=O)OC)[C@@H]21`, the composite z-score in assay [1] stood at 1.42; in [2] it was 1.86; in assay [3], 0.264; in assay [4], 0.43; in assay [5], 1.64; in [6], 2.12. Moreover, the composite z-score was 0.905 in assay [7]; 0.602 in assay [9]; -0.0994 in assay [10]; 0.0027 in assay [11]; 1.72 in assay [15]; 0.656 in assay [17]. Further, the composite z-score in assay [18] is -0.843; in assay [19], 1.1; in assay [20] it was 0.147. In addition, the z-score in assay [8] was -1.1 (inactive); in assay [12], -2.08 (inactive); in [13], 0.422 (inactive); in assay [14], -0.651 (inactive); in assay [16] it was 0.0251 (inactive).
